hDAT+cocaine = changed hDAT dopamine uptake under cocaine IC80, either direction, primary screen, cocaine antagonist project, cell-based, LLC-PK1 hDAT, [14C]-dopamine uptake, MLSMR; LLC-PK1 hDAT cells, [14C]-dopamine uptake with cocaine IC80; actives deviate in either direction; B-score at 10 µM; 110,000 compounds, 1.3% hits;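 active = Z score or B-score, a plate-position-corrected score, falls beyond the plate's 99.7% confidence bounds, in either direction; inactive = both scores lie inside the 99.7% bounds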;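 also: scored against the spread of the other compound wells on the same plate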
Target sequence (Q01959 whole entry, looked up): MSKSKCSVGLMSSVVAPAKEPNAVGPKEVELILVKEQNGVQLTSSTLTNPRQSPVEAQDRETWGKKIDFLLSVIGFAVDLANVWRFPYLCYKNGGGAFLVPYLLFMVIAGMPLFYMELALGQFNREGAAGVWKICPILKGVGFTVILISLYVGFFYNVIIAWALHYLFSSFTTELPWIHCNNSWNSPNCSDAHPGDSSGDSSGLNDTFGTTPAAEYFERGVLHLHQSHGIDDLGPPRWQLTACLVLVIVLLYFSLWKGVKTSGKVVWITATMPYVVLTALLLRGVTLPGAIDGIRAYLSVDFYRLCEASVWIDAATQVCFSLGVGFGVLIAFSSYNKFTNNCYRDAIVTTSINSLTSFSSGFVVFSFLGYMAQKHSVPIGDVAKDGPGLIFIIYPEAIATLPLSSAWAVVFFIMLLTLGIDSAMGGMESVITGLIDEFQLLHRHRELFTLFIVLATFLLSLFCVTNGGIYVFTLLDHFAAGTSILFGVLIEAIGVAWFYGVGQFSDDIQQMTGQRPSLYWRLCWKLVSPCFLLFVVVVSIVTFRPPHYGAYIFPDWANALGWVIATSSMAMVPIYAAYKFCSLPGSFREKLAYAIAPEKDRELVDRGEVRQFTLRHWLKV
MRP reversal = reversal of MRP1-mediated doxorubicin resistance, primary screen, H69AR cells, doxorubicin co-treatment; H69AR cells + 2 uM doxorubicin, CellTiter-Glo, 72 h; differential viability (reversal), % at 10 µM; 85,000 compounds, 0.04% hits; AID 602, 2007;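 active = viability drop by adding the cancer drug above about 55%, with treated viability meeting a 40% cutoff, limit read from the data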;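 also: viability without doxorubicin minus viability with 2 µM doxorubicin for each compound; larger differential means the compound sensitizes cells more to doxorubicin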
MRP1 act = H69AR viability gain despite doxorubicin, primary screen, MRP-1 activator project, H69AR cells, CellTiter-Glo. viability rescue. viability increase, % at 10 µM. AID 799, 2007. 140,000 compounds, 0.61% hits;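 active = viability gain under doxorubicin at or above a set limit, the compound median plus 3 SD, cut at about 4.7% in these data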;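 also: MRP-1 overexpressing cells given doxorubicin 25 µM after compound pretreatment; 18-22 h compound pretreatment then 72 h with doxorubicin before readout; 0% = doxorubicin-only wells and 100% = vehicle-treated cells without doxorubicin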
Active calls of the source: *; x = not tested or not shown. Rows were chosen to be rich in hits. Some 1.5% of all compounds tested hit in one or more screens of this group.

SMILES	hDAT+cocaine	MRP reversal	MRP1 act
CC(C)NC(=O)c1c(CSc2ccccc2)noc1C(=O)NCc1ccccc1	2.8*	x	x
CCOC(=O)Cc1csc(NC(=S)NC(=O)c2ccc(Cl)cc2)n1	-1.1	x	1
COc1cccc(C(=O)Nc2cccc(C(=O)NCC(C)C)c2)c1	x	x	-4
COc1ccc(C2CC(C(F)(F)F)n3nc(C(=O)Nc4c(C)n(C)n(-c5ccccc5)c4=O)c(Cl)c3N2)cc1 (centres undefined)	x	x	0
Cc1ccccc1C1=NC(C(F)(F)F)(C(F)(F)F)c2c(n(C)c(=O)n(C)c2=O)N1	x	x	-2
O=C(CN1C(=O)C2CC=CCC2C1=O)Nc1ccc(S(=O)(=O)NC2=NCCCCC2)cc1 (centres undefined)	-8.1*	0	-2
O=C(Cc1cc(=O)[nH]c(=O)[nH]1)NCc1ccc(Cl)cc1	x	x	-2
O=C1COc2ccc(C(=O)c3ccccc3)cc2CN1	3.4*	7	0
Oc1c(C(c2cccs2)N2CCOCC2)sc2ncnn12 (centres undefined)	-0.03	7	0
CCOC(=O)c1cc(-c2ccccc2)sc1NC(=O)CC	x	x	-1
Cc1ccccc1N1CCN(C(=O)c2ccccc2NC(=O)C2CC=CCC2C(=O)O)CC1 (centres undefined)	2.1*	x	0
CN(C)CCCN1c2ccc([N+](=O)[O-])cc2CCc2cc([N+](=O)[O-])ccc21	-0.35	x	x
COc1ccc(-c2c([C@H]3[C@H]4C=CC[C@@H](C)[C@@H]4C(=O)N3Cc3ccccc3)ccc3ccccc23)cc1OC	0.039	x	x
CCN(CC)C(=O)C1CCCN(c2ncnc3c2cnn3-c2cccc(C)c2)C1 (centres undefined)	3.3*	-4	-1
O=C(CSc1nnc2n(C3CCCC3)c(=O)c3ccccc3n12)N1CCCCCC1	2.2	-2	-2
COc1ccc(/C=N/NC(=O)c2ccc(O)cc2O)cc1CSc1ccccn1	x	x	-3
Cc1cc(/C=C2\NC(=O)N(Cc3ccc(Cl)cc3)C2=O)c(C)n1C	x	x	6.2*
CC(C)OC(=O)c1ccc(N2C(=O)C3CC=CCC3C2=O)cc1 (centres undefined)	0.39	6	-2
O=S(=O)(/N=C(/c1ccc(F)cc1)N1CCCCC1)c1ccc(Cl)cc1	x	x	-3
CCCCCCCN1C/C=C\C(c2ccc(OC)cc2)N(Cc2ccc(F)cc2)C(=O)[C@H]1Cc1ccccc1 (some centres undefined)	0.88	x	x
O=C(Cn1c(=O)oc2cc(S(=O)(=O)N3CCCC3)ccc21)NCc1ccccn1	-0.25	2	5.3*
c1ccc(-n2nnnc2-c2cnc(-c3cccnc3)nc2-c2cccs2)cc1	0.96	-20	-2
